Laboratory results as given in publication PMC8222333, “AsCas12a ultra nuclease facilitates the rapid generation of therapeutic cell medicines”.

Legend:
Assay in all cases: Spec-seq (native PAGE EMSA with sequencing of bound and unbound); 25 mM Tris-HCl pH 7.4, 150 mM KCl, 5 mM MgCl2, 10% glycerol, 1 mM DTT, 40 ng/uL salmon sperm DNA; 400 nM Cas12a, 480 nM crRNA, 50 nM library, 37 C 1 h; native PAGE at room temperature; high values mean tight binding
Conditions in all cases: protein: recombinant
dAsCas12a Ultra = dAsCas12a Ultra (Acidaminococcus sp., UniProt U2UMQ6 1-1307, M537R;F870L;D908A;E993A;D1235A)
dAsCas12a E174R = dAsCas12a E174R (Acidaminococcus sp., UniProt U2UMQ6 1-1307, E174R;D908A;E993A;D1235A);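 also: relative affinity from the bound to unbound sequence frequency ratio in Spec-seq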
dAsCas12a S542R = dAsCas12a S542R (Acidaminococcus sp., UniProt U2UMQ6 1-1307, S542R;D908A;E993A;D1235A);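 also: relative affinity from the bound to unbound sequence frequency ratio in Spec-seq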
d-enCas12a = d-enCas12a (Acidaminococcus sp., UniProt U2UMQ6 1-1307, E174R;S542R;K548R;D908A;E993A;D1235A)
d-enCas12a-Ultra = d-enCas12a-Ultra (Acidaminococcus sp., UniProt U2UMQ6 1-1307, E174R;S542R;K548R;M537R;F870L;D908A;E993A;D1235A);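 also: relative affinity from the bound to unbound sequence frequency ratio in Spec-seq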
dAsCas12a K548R = dAsCas12a K548R (Acidaminococcus sp., UniProt U2UMQ6 1-1307, K548R;D908A;E993A;D1235A)

Row | Binder | binding signal (dAsCas12a Ultra) [lnKA] | binding signal (dAsCas12a E174R) [lnKA] | binding signal (dAsCas12a S542R) [lnKA] | binding signal (d-enCas12a) [lnKA] | binding signal (d-enCas12a-Ultra) [lnKA] | binding signal (dAsCas12a K548R) [lnKA]
1 | TCCT (dsDNA) DNA 1: GCTATCTAGTGCTCAGTACGCACTGTCCTAGGAAACTTCTGGCAGGACCAGGTCATGAGATCGGAAGAGCACACGTCTGAACTCCAGTCA DNA 2: TGACTGGAGTTCAGACGTGTGCTCTTCCGATCTCATGACCTGGTCCTGCCAGAAGTTTCCTAGGACAGTGCGTACTGAGCACTAGATAGC RNA: AAUUUCUACUCUUGUAGAUAGGAAACUUCUGGCAGGACC | -8.78 | -8.39 | -5.43 | -3.98 | -0.951 | –
2 | TGTG (dsDNA) DNA 1: GCTATCTAGTGCTCAGTACGCACTGTGTGAGGAAACTTCTGGCAGGACCAGGTCATGAGATCGGAAGAGCACACGTCTGAACTCCAGTCA DNA 2: TGACTGGAGTTCAGACGTGTGCTCTTCCGATCTCATGACCTGGTCCTGCCAGAAGTTTCCTCACACAGTGCGTACTGAGCACTAGATAGC RNA: AAUUUCUACUCUUGUAGAUAGGAAACUUCUGGCAGGACC | -7.7 | -8.19 | -7.46 | -2.08 | -0.568 | -8.2
3 | TTAT (dsDNA) DNA 1: GCTATCTAGTGCTCAGTACGCACTGTTATAGGAAACTTCTGGCAGGACCAGGTCATGAGATCGGAAGAGCACACGTCTGAACTCCAGTCA DNA 2: TGACTGGAGTTCAGACGTGTGCTCTTCCGATCTCATGACCTGGTCCTGCCAGAAGTTTCCTATAACAGTGCGTACTGAGCACTAGATAGC RNA: AAUUUCUACUCUUGUAGAUAGGAAACUUCUGGCAGGACC | -8.23 | -8.07 | -7.55 | -4.53 | -2.12 | –
4 | TCGC (dsDNA) DNA 1: GCTATCTAGTGCTCAGTACGCACTGTCGCAGGAAACTTCTGGCAGGACCAGGTCATGAGATCGGAAGAGCACACGTCTGAACTCCAGTCA DNA 2: TGACTGGAGTTCAGACGTGTGCTCTTCCGATCTCATGACCTGGTCCTGCCAGAAGTTTCCTGCGACAGTGCGTACTGAGCACTAGATAGC RNA: AAUUUCUACUCUUGUAGAUAGGAAACUUCUGGCAGGACC | -7.42 | -7.83 | -7.58 | -5.36 | -2.95 | –
5 | TGGT (dsDNA) DNA 1: GCTATCTAGTGCTCAGTACGCACTGTGGTAGGAAACTTCTGGCAGGACCAGGTCATGAGATCGGAAGAGCACACGTCTGAACTCCAGTCA DNA 2: TGACTGGAGTTCAGACGTGTGCTCTTCCGATCTCATGACCTGGTCCTGCCAGAAGTTTCCTACCACAGTGCGTACTGAGCACTAGATAGC RNA: AAUUUCUACUCUUGUAGAUAGGAAACUUCUGGCAGGACC | -8.76 | – | -8.26 | -5.72 | -3.36 | –
6 | TGAA (dsDNA) DNA 1: GCTATCTAGTGCTCAGTACGCACTGTGAAAGGAAACTTCTGGCAGGACCAGGTCATGAGATCGGAAGAGCACACGTCTGAACTCCAGTCA DNA 2: TGACTGGAGTTCAGACGTGTGCTCTTCCGATCTCATGACCTGGTCCTGCCAGAAGTTTCCTTTCACAGTGCGTACTGAGCACTAGATAGC RNA: AAUUUCUACUCUUGUAGAUAGGAAACUUCUGGCAGGACC | -8.9 | – | -8.33 | -5.68 | -3.27 | –
7 | TTGT (dsDNA) DNA 1: GCTATCTAGTGCTCAGTACGCACTGTTGTAGGAAACTTCTGGCAGGACCAGGTCATGAGATCGGAAGAGCACACGTCTGAACTCCAGTCA DNA 2: TGACTGGAGTTCAGACGTGTGCTCTTCCGATCTCATGACCTGGTCCTGCCAGAAGTTTCCTACAACAGTGCGTACTGAGCACTAGATAGC RNA: AAUUUCUACUCUUGUAGAUAGGAAACUUCUGGCAGGACC | -7.79 | -7.77 | -7.47 | -4.47 | -1.69 | –
8 | TTCG (dsDNA) DNA 1: GCTATCTAGTGCTCAGTACGCACTGTTCGAGGAAACTTCTGGCAGGACCAGGTCATGAGATCGGAAGAGCACACGTCTGAACTCCAGTCA DNA 2: TGACTGGAGTTCAGACGTGTGCTCTTCCGATCTCATGACCTGGTCCTGCCAGAAGTTTCCTCGAACAGTGCGTACTGAGCACTAGATAGC RNA: AAUUUCUACUCUUGUAGAUAGGAAACUUCUGGCAGGACC | -6.85 | -7.11 | -3.01 | -1.14 | -0.323 | -8.63
9 | TCTT (dsDNA) DNA 1: GCTATCTAGTGCTCAGTACGCACTGTCTTAGGAAACTTCTGGCAGGACCAGGTCATGAGATCGGAAGAGCACACGTCTGAACTCCAGTCA DNA 2: TGACTGGAGTTCAGACGTGTGCTCTTCCGATCTCATGACCTGGTCCTGCCAGAAGTTTCCTAAGACAGTGCGTACTGAGCACTAGATAGC RNA: AAUUUCUACUCUUGUAGAUAGGAAACUUCUGGCAGGACC | -6.94 | -6.26 | -7.22 | -5.44 | -2.4 | –
10 | TTAG (dsDNA) DNA 1: GCTATCTAGTGCTCAGTACGCACTGTTAGAGGAAACTTCTGGCAGGACCAGGTCATGAGATCGGAAGAGCACACGTCTGAACTCCAGTCA DNA 2: TGACTGGAGTTCAGACGTGTGCTCTTCCGATCTCATGACCTGGTCCTGCCAGAAGTTTCCTCTAACAGTGCGTACTGAGCACTAGATAGC RNA: AAUUUCUACUCUUGUAGAUAGGAAACUUCUGGCAGGACC | -8.15 | -8.42 | -7.46 | -4.03 | -1.65 | –
11 | TCGT (dsDNA) DNA 1: GCTATCTAGTGCTCAGTACGCACTGTCGTAGGAAACTTCTGGCAGGACCAGGTCATGAGATCGGAAGAGCACACGTCTGAACTCCAGTCA DNA 2: TGACTGGAGTTCAGACGTGTGCTCTTCCGATCTCATGACCTGGTCCTGCCAGAAGTTTCCTACGACAGTGCGTACTGAGCACTAGATAGC RNA: AAUUUCUACUCUUGUAGAUAGGAAACUUCUGGCAGGACC | -8.83 | -8.58 | -8.35 | -5.85 | -3.4 | –
12 | TCGA (dsDNA) DNA 1: GCTATCTAGTGCTCAGTACGCACTGTCGAAGGAAACTTCTGGCAGGACCAGGTCATGAGATCGGAAGAGCACACGTCTGAACTCCAGTCA DNA 2: TGACTGGAGTTCAGACGTGTGCTCTTCCGATCTCATGACCTGGTCCTGCCAGAAGTTTCCTTCGACAGTGCGTACTGAGCACTAGATAGC RNA: AAUUUCUACUCUUGUAGAUAGGAAACUUCUGGCAGGACC | -8.77 | -8.54 | -7.61 | -5.86 | -3.33 | –
13 | TTGG (dsDNA) DNA 1: GCTATCTAGTGCTCAGTACGCACTGTTGGAGGAAACTTCTGGCAGGACCAGGTCATGAGATCGGAAGAGCACACGTCTGAACTCCAGTCA DNA 2: TGACTGGAGTTCAGACGTGTGCTCTTCCGATCTCATGACCTGGTCCTGCCAGAAGTTTCCTCCAACAGTGCGTACTGAGCACTAGATAGC RNA: AAUUUCUACUCUUGUAGAUAGGAAACUUCUGGCAGGACC | -7.84 | -8.2 | -7.64 | -5.22 | -2.4 | –
14 | TGTT (dsDNA) DNA 1: GCTATCTAGTGCTCAGTACGCACTGTGTTAGGAAACTTCTGGCAGGACCAGGTCATGAGATCGGAAGAGCACACGTCTGAACTCCAGTCA DNA 2: TGACTGGAGTTCAGACGTGTGCTCTTCCGATCTCATGACCTGGTCCTGCCAGAAGTTTCCTAACACAGTGCGTACTGAGCACTAGATAGC RNA: AAUUUCUACUCUUGUAGAUAGGAAACUUCUGGCAGGACC | -7.9 | -8.41 | -7.82 | -3.23 | -0.889 | –
15 | TGGA (dsDNA) DNA 1: GCTATCTAGTGCTCAGTACGCACTGTGGAAGGAAACTTCTGGCAGGACCAGGTCATGAGATCGGAAGAGCACACGTCTGAACTCCAGTCA DNA 2: TGACTGGAGTTCAGACGTGTGCTCTTCCGATCTCATGACCTGGTCCTGCCAGAAGTTTCCTTCCACAGTGCGTACTGAGCACTAGATAGC RNA: AAUUUCUACUCUUGUAGAUAGGAAACUUCUGGCAGGACC | -8 | – | -7.85 | -5.44 | -3.27 | –
